Experimental data published in PubChem BioAssay (NCI).
The panel holds about 79,000 compounds, 15% with a hit somewhere; the sample as a whole holds those more often. Rule as the data show it: active = growth inhibition above about 70%; inactive = the rest.

Assays:
[1] = NCI Yeast Anticancer Drug Screen. Data for the rad50 strain (AID 155);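 also: 0% = growth of vehicle-only cultures of the same strain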; conditions: S. cerevisiae rad50 strain growth inhibition; at 50.0 µM; active compounds read high
Summary of the method: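 Inhibition values express reduced yeast growth in compound-treated cultures relative to vehicle-treated controls.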

[2] = NCI Yeast Anticancer Drug Screen. Data for the mec2-1 strain (AID 157); conditions: S. cerevisiae mec2-1 strain, at 50.0 µM, active compounds read high
Summary of the method: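 Cells of the genetically defined mec2-1 yeast strain are incubated with test compound. Inhibition of growth is calculated against vehicle-treated controls.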

[3] = NCI Yeast Anticancer Drug Screen. Data for the sgs1 mgt1 strain (AID 161);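 also: 0% = growth of cultures given vehicle only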; conditions: S. cerevisiae sgs1 mgt1 strain, at 50.0 µM, active compounds read high
Summary of the method: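 Genetically altered yeast, compound exposure, growth inhibition relative to vehicle.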

[4] = NCI Yeast Anticancer Drug Screen. Data for the cln2 rad14 strain (AID 165);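 also: 0% = growth equal to vehicle treated cultures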; conditions: S. cerevisiae cln2 rad14 strain, at 50.0 µM, active compounds read high
Summary of the method: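 The screen exposed genetically defined yeast (cln2 rad14) to test compounds and scored growth inhibition relative to vehicle-treated controls.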

[5] = NCI Yeast Anticancer Drug Screen. Data for the bub3 strain (AID 167); conditions: S. cerevisiae bub3 mutant strain, at 50.0 µM, active compounds read high
Summary of the method: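 Steps: expose the mutant yeast strain to compound; grow alongside vehicle-treated cultures; measure growth; express inhibition against the vehicle cultures.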

[6] = NCI Yeast Anticancer Drug Screen. Data for the mlh1 rad18 strain (AID 175); conditions: S. cerevisiae mlh1 rad18 strain growth inhibition; at 50.0 µM; active compounds read high
Summary of the method: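 Compound-treated yeast growth, normalised to vehicle controls. Strain bears defined DNA repair mutations.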

Measured: growth inhibition

COc1ccc(OC)c2c(Cl)ccnc12
inactive: [1] 17.1% | [2] 15.1% | [3] 15.6% | [4] 20.8% | [5] 11.1% | [6] 24.5%

O=C1C(=O)C(c2ccccc2)S(=O)(=O)C1c1ccccc1 (configuration not stated)
inactive: [1] -5.3% | [2] -5.05% | [3] -6.3% | [4] 4.3% | [5] 7.55% | [6] 14.6%

O=C(CC/C=C(/CS(=O)(=O)c1ccccc1)S(=O)(=O)c1ccccc1)c1ccccc1
inactive: [1] 20.3% | [2] -15.1% | [3] -5.75% | [4] -24.1% | [5] -6.15% | [6] 13.4%

Cc1ccc(S(=O)(=O)NNc2nc(N3CCCCC3)nc(N3CCCCC3)n2)cc1
inactive: [1] -1.25% | [2] -2.4% | [3] 8.2% | [4] -17.9% | [5] -4.85% | [6] 19.6%

CCOC(OCC)C(O)c1ccccc1 (configuration not stated)
inactive: [1] -17.2% | [2] -17% | [3] -11.9% | [4] -15% | [5] -12.6% | [6] -11%

OC(C(=S)N1CCCC1)(c1ccccc1)c1ccccc1
inactive: [1] 10.8% | [2] 17.3% | [3] 24.2% | [4] 8.45% | [5] 9.6% | [6] -0.6%

Nc1[nH]c(=S)[nH]c(=O)c1NS(=O)(=O)c1cccc([N+](=O)[O-])c1
inactive: [1] -14.1% | [2] -10% | [3] -22.1% | [4] -18.2% | [5] -11.4% | [6] 12.8%

COc1ccc(N2C(=O)CC(c3c[nH]c4ccccc34)C2=O)cc1 (configuration not stated)
inactive: [1] -29.2% | [2] -37.1% | [3] 1.05% | [4] 6.9% | [5] 13.8% | [6] -22.2%

O=c1cn[nH]c(=O)[nH]1
inactive: [1] 35.4% | [2] 0.7% | [3] 32.5% | [4] 10.8% | [5] 4.9% | [6] 11.5%

CC1(C)CCCC2(C)C(C(=O)O)C3CCC45OC3(CC12)OC(=O)C4C1(C)CCCC(C)(C)C1CC5=O (configuration not stated)
inactive: [1] 2.15% | [2] 5.65% | [3] -0.9% | [4] 2.85% | [5] -2.1% | [6] 9.25%

c1ccc(CC/C(=N/N=C(\CCc2ccccc2)c2ccccc2)c2ccccc2)cc1
inactive: [1] 10.7% | [2] 8.05% | [3] -13.3% | [4] -8.75% | [5] -3% | [6] 7.6%

CC1CN(C(=S)Nc2ccccc2)C(C)CN1CCO (configuration not stated)
inactive: [1] 58.5% | [2] 1.6% | [3] 14.2% | [4] -39% | [5] -3.9% | [6] 16.6%

CCC(C)[N-]c1cccc[n+]1[O-].CCC(C)[N-]c1cccc[n+]1[O-].[Cu+2] (configuration not stated)
inactive: [1] 8.3% | [2] -3.9% | [3] -9.8% | [4] -2% | [5] -18.3% | [6] -18.4%

CC1(C)OC2C(O1)[C@H]1OC(C(Cl)(Cl)Cl)=N[C@H]1C(I)[C@H]2N1C(=O)c2ccccc2C1=O (some centres not stated)
inactive: [1] 0.25% | [2] -45.9% | [3] -5.15% | [4] -52.6% | [5] -5.9% | [6] 3.55%

CC(=O)NC1=NC(=O)/C(=C/Cc2cccs2)N1C
inactive: [1] 6.8% | [2] 16.1% | [3] 1.55% | [4] -5.55% | [5] -23.8% | [6] -25.4%

Cc1ccc(-c2cc(O)c3nc4ccccc4n3c2)cc1
inactive: [1] -36.4% | [2] -10.1% | [3] -31.4% | [4] -22.9% | [5] -18.5% | [6] -24.1%

CC1(C)CC(=O)C(/C=N/C(=S)NC2CCCCC2)=C(O)C1
inactive: [1] -13.2% | [2] -20.1% | [3] -31.5% | [4] 10.6% | [5] -7.7% | [6] -8%

CN(CCC(=O)O)S(=O)(=O)c1ccccc1
inactive: [1] -13.1% | [2] -17.2% | [3] -10.6% | [4] -9.1% | [5] -46.4% | [6] -3.8%

CCCNC(=S)/N=C/c1c(O)c2ccccc2[nH]c1=O
inactive: [1] -40% | [2] -44.6% | [3] -11.7% | [4] 12.3% | [5] 6.8% | [6] -13.6%

COc1ccc2c(=O)cc(-c3ccncc3)oc2c1OC
inactive: [1] 40.2% | [2] 7.8% | [3] -4.05% | [4] 2.3% | [5] -47% | [6] 31.2%

CC1=CC(=O)/C(=C/N2C(=O)CNC2=S)C(=O)O1
inactive: [1] -49.1% | [2] -37.1% | [3] -13.8% | [4] 15.4% | [5] -4.25% | [6] -45.1%

CNC(=O)NS(=O)(=O)c1cccc([N+](=O)[O-])c1
inactive: [1] -0.3% | [2] 5.35% | [3] -8.3% | [4] 1.9% | [5] -21.6% | [6] -17.3%

CCC/C(=N/NC(=O)C1CCCO1)c1ccccc1 (configuration not stated)
inactive: [1] -1.8% | [2] 18.4% | [3] 16.6% | [4] -4.2% | [5] 7.5% | [6] 26%

COc1cc(C2C3=C(CCCC3=O)N(c3ccc(C)cc3)C3=C2C(=O)CCC3)c([N+](=O)[O-])cc1OC
inactive: [1] -10.8% | [2] -4.2% | [3] 2.65% | [4] 2.2% | [5] 4.3% | [6] -0.3%

CSc1nc2c(c(=O)[nH]1)CC(=O)N2
inactive: [1] 0.35% | [2] -5.75% | [3] -7.25% | [4] -33.6% | [5] -12.2% | [6] -3.1%

CC(=O)N1CC(C)CC2OC3(CCC4C5CCC6CC(=O)CCC6(C)C5C(=O)C4C3C)C(C)C21 (configuration not stated)
inactive: [1] -0.65% | [2] -13.1% | [3] -9.15% | [4] -0.75% | [5] -5.9% | [6] -3.75%

O=C1/C(=C/c2ccc([N+](=O)[O-])cc2)CCCc2ccccc21
inactive: [1] 11.1% | [2] 6.8% | [3] 22.9% | [4] -22.3% | [5] -0.95% | [6] 21.9%

Clc1nc(C(Cl)Cl)nc2ccccc12
inactive: [1] 9.65% | [2] 10.8% | [3] 14.2% | [4] 2.9% | [5] 16.1% | [6] 12.4%

O=c1oc2ccccc2cc1CCBr
inactive: [1] 16.4% | [2] 11.4% | [3] -6.1% | [4] -3.3% | [5] -9.2% | [6] -8.05%

CN(C)c1ccc(/C=C/C=C/C(=O)c2ccccc2)cc1
inactive: [1] -5.35% | [2] 16.2% | [3] -0.1% | [4] 5.55% | [5] -13.8% | [6] -7.4%

Cc1cc(C)c2c(SCc3ccc(Cl)cc3Cl)nc(N)nc2n1
inactive: [1] 31.8% | [2] 12.3% | [3] 45.9% | [4] -27.9% | [5] 7.1% | [6] 44.8%

Cc1cccc(C)c1-n1c(C)nc2[nH]cc(C)c2c1=N
inactive: [1] 6.35% | [2] -6.25% | [3] 4.55% | [4] 5.1% | [5] 17.1% | [6] 8.95%

CCC(CC)=NNc1ccc([N+](=O)[O-])cc1[N+](=O)[O-]
inactive: [1] -2.45% | [2] -11.4% | [3] -13.6% | [4] -51.1% | [5] 0.75% | [6] -9.85%

CSC1(C)C(=O)Nc2ccccc21 (configuration not stated)
inactive: [1] -4.15% | [2] -9.65% | [3] -0.35% | [4] -20.8% | [5] -36.3% | [6] 3.6%

O=c1[nH]cc(C2OCC(O)C(O)C2O)c(=O)[nH]1 (configuration not stated)
inactive: [1] 1.45% | [2] -14.4% | [3] 0.5% | [4] 1.95% | [5] -19.1% | [6] -32.5%

CC(C)CC(C)Cc1ccncc1 (configuration not stated)
inactive: [1] 0.4% | [2] 1.65% | [3] 24.8% | [4] 11.8% | [5] -1.65% | [6] -5%

Brc1cccc(-c2nnc(-c3ccccc3)o2)c1
inactive: [1] -4.15% | [2] -11.7% | [3] -8.4% | [4] -41.5% | [5] -0.4% | [6] -12.1%

C=CC1(C)C(C)=C(C)C(C)=C1C
inactive: [1] 11.1% | [2] -4.2% | [3] -13.7% | [4] 18% | [5] -2% | [6] 9.4%

COC(=O)C1CCC(=O)C(Sc2ccccc2)C1 (configuration not stated)
inactive: [1] 25.1% | [2] -11.9% | [3] 18.4% | [4] 6% | [5] 32.1% | [6] 28.4%

Cc1nc2c(=O)[nH]c3ccccc3c2o1
inactive: [1] -3.25% | [2] 7% | [3] 3.1% | [4] -7% | [5] -10.3% | [6] -32.4%

CN(C)c1nc(N)c2ccc(Cl)cc2n1
inactive: [1] -8% | [2] 10.6% | [3] -7.15% | [4] 0.85% | [5] -8.05% | [6] 8.7%

CC(C)CC(C)C
inactive: [1] 17.9% | [2] -2.6% | [3] 20.7% | [4] 5.75% | [5] 13.4% | [6] 25.1%
